Source: PubChem (National Center for Advancing Translational Sciences (NCATS))
HT1080NT lethal: kills 2HG-producing HT-1080-NT fibrosarcoma cells. 1.6% of 360,000 active. AID 686970. HT-1080-NT fibrosarcoma viability, CellTiter-Glo ATP luminescence, 48 h. Potency, µM (series often up to 46.1 µM), for the others: at the top dose activity, negative = less viability, usual class: cytotoxic;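 note: NT is the 2HG producing partner of a matched IDH1 knockdown line; 0% = DMSO-treated cells and -100% = media-only wells without cells; nearly all actives have a fitted effect of over 55% in size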
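Compounds were tested in concentration-response format on HT-1080-NT cells for 48 hours at 37 degrees C. Cell viability came from CellTiter-Glo luminescence; curves were classified by r2, response magnitude and activity.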
MCF10A rerep: DNA re-replication induction in MCF 10a cells; MCF 10A DNA re-replication, Hoechst nuclear intensity, 48 h; Potency, µM (titrated, usually from 46.1 µM), for the others: top-dose activity, positive = re-replication, actives largely listed as activators; 2.9% of 350,000 active; note: % of control where 0% means no effect; nearly all actives have a fitted effect of over 50% in size
KB-V1 MDR tox: kills drug-selected multidrug resistant KB-V1 cells; KB-V1 MDR cells viability, CellTiter-Glo, 72 h; Potency, µM (top dose mostly 46.1 µM), actives largely listed as cytotoxic; 3.4% of 400,000 active; AID 1347076; note: % is set by controls: 0 for no effect and ±100 for the full control effect; nearly all actives have a fitted effect of over 60% in size
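Drug-selected KB-V1 cells, grown in DMEM lacking phenol red with 10% FBS, receive compound titrations; after three days at 37 degrees C, surviving cell ATP is quantified by CellTiter-Glo luminescence and responses normalized and curve-fitted.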
HT1080 IDH1KD tx: toxicity to HT-1080 IDH1 knockdown cells (counter line) | 2% of 360,000 active | HT-1080 IDH1 knockdown viability, ATP luminescence, 48 h | AID 686971 | Potency, µM (highest dose often 46.1 µM), for the others: at the top dose activity, negative = toxicity, hits mostly cytotoxic;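 note: 0% = DMSO wells and -100% = cell-free medium wells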
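After a 2 h attachment period, IDH1KD HT-1080 cells took pin-transferred compound for 48 h at 37 °C; ATP-based luminescence after 10 min room-temperature reagent incubation reported viability.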
SW480 rereplic: DNA re-replication induction in SW480 cells | 1.8% of 340,000 active | AID 624297 | Potency, µM (doses to about 46.1 µM), inactives show top-dose re-replication activation, most hits filed as activators | SW480 DNA re-replication, Hoechst DNA content imaging, 48 h; note: % of control where 0% means no effect; nearly all actives have a fitted effect of over 55% in size
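Image-based DNA-content assay: after two days of treatment, nuclei were labelled with the DNA dye Hoechst and imaged, and hits were compounds raising the count of nuclei showing high fluorescence intensity.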
KB-3-1 tox: kills parental KB-3-1 adenocarcinoma cells. KB-3-1 viability, CellTiter-Glo ATP luminescence, 72 h. Potency, µM (highest dose often 46.1 µM), usual class: cytotoxic. 1.4% of 400,000 active. AID 1347075; note: % is set by controls: 0 for no effect and ±100 for the full control effect; nearly all actives have a fitted effect of over 60% in size
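KB-3-1 cells, DMEM (no phenol red) + 10% FBS; compound by pin transfer, 72 h, 37 °C. Readout: CellTiter-Glo luminescence after 10 min. Data normalized, curve-fitted.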
* = called active by the depositor; i = inactive; ? = inconclusive; . = no result given; ! = a repeat was not active; [ ] = another dose, or the depositor's remark. Compounds with a hit are over-represented: about 7.9% of the library has one in this group of screens. Calls come from the whole dose curve; as a rule, active = well fitted curve in the direction sought with a large enough effect; inconclusive = small, poorly fitted or top-dose-only effect, or another doubt; inactive = no such curve, though single readings can be large; an effect the other way counts as inactive or inconclusive. Potency is the fitted concentration of half-maximal effect.

SMILES	HT1080NT lethal	MCF10A rerep	KB-V1 MDR tox	HT1080 IDH1KD tx	SW480 rereplic	KB-3-1 tox
Cc1ccc(-c2nc(N)sc2-c2ccccc2)cc1C	-2%	8.2µM*	?	-23%	-2%	i
CCCCCOC(=O)Nc1nnc(CCCCC)s1	?	9%	i	1%	-5%	i
CC(COc1ccccc1)N1CCC(CO)(CCc2ccccc2)CC1 (stereo not given)	16µM*	?	?	?	20%	i
C=CCOC(=O)C1=C(C)NC(SCC(N)=O)=C(C#N)C1c1ccc(C)cc1 (stereo not given)	-3%	1%	i	-3%	-12%	i
COc1ccc(OC)c2[nH]c(=O)c(CCNC(=O)c3ccc(S(=O)(=O)N4CCCC4)cc3)cc12	-3%	?	18µM*	5%	0%	i
CCCCC(=O)NC(c1ccco1)c1cc(Cl)c2cccnc2c1O (stereo not given)	?	26%	?	9.2µM*	?	?
O=S(=O)(Nc1cccc2c1ccc1cccn12)c1cccs1	7%	14µM*	i	9%	8%	i
Cc1cc(/C=C2\SC(=S)N(Cc3ccco3)C2=O)c(C)n1-c1ccccc1	8%	5.8µM*	i	14%	-2%	i
Cc1ccc(CCNC(=O)c2nc(CS(=O)(=O)c3ccc(Cl)cc3)no2)cc1	5%	11%	i	-2%	0%	i
CCCCNC(=O)C1c2ccccc2OCC(=O)N1CCc1ccccc1 (stereo not given)	11%	.	i	11%	.	i
COc1ccc(CCC(=O)NCc2ccccc2OC)cc1	-2%	0%	i	-3%	-5%	i
COc1ccccc1Oc1ccc(N/C=C/C(=O)c2ccco2)cc1	-22%	11%	i	-22%	-3%	i
O=C(N[C@H]1CCC(=O)N([C@H](CSc2ccccc2)Cc2ccccc2)CC1)OCc1ccccc1	-9%	?	18µM*!	-11%	-6%	?
Cc1cccc(N2CCN(C(=O)c3ccc4ccccc4c3)CC2C)c1 (stereo not given)	-6%	?	?	1%	11%	?
Cc1onc(-c2ccccc2Cl)c1C(=O)OCc1cnc(Cl)s1	-4%	23µM*	?	-4%	4%	i
CC(C)Cn1c(C(C)C)nc([N+](=O)[O-])c1S(=O)(=O)c1ccc(F)cc1	3.5µM*	21µM*	?	7.1µM*	18µM*	?
CCOc1ccc(C(C(=O)NC2CCCC2)N(C(=O)CNC(=O)c2ccco2)c2cccnc2)cc1 (stereo not given)	12%	-1%	i	21%	0%	i
Oc1cc(-c2ccncc2)cc2cccnc12	.	?	?	.	-6%	10µM*
Cc1cc(NCCC(C)C)n2nc(C)c(-c3ccccc3)c2n1	?	15µM*	21µM*	?	8%	i
O=C(NC1CCCCC1)C1CCCN(c2nnnn2-c2ccccc2)C1 (stereo not given)	21%	4%	16µM*	-7%	-3%	i
OCCNc1nc(-c2ccccc2)c2ccccc2n1	-2%	?	i	2%	?	i
CC1CCN(C(=O)CCCOc2cc(=O)n(C)c3ccccc23)CC1	-2%	15%	?	-2%	-16%	i
CC(C)(C)C(=O)NCCCc1nc2ccccc2n1CCCOc1ccc(Cl)cc1	?	?	16µM*	?	-2%	?
CCOc1ccccc1NC(=S)N(Cc1cc2ccc(C)cc2[nH]c1=O)CC1CCCN1CC (stereo not given)	?	?	i	-29%	?	13µM*
COc1ccc(OCc2nnc(-c3ccccc3)o2)cc1	.	.	?	.	.	i
SMILES	HT1080NT lethal	MCF10A rerep	KB-V1 MDR tox	HT1080 IDH1KD tx	SW480 rereplic	KB-3-1 tox
Oc1ccc(Cn2ccnc2)c2cccnc12	?	135%	i	?	?	?
Cc1sc(NC(=O)c2ccco2)c(CN2CCN(Cc3ccccc3)CC2)c1C	-24%	23µM*	?	?	?	?
Cc1cc(S(=O)(=O)NCc2ccccc2)ccc1OCC(=O)Nc1cccc([N+](=O)[O-])c1	-21%	?	13µM*	?	-12%	i
O=C(O)C1(S(=O)(=O)c2ccc(Cl)cc2)CCC1	-10%	-2%	?	18%	-119%	i
Cc1ccc(C)c2[nH]c(=O)c(CN(Cc3ccco3)C(=O)Nc3ccccc3)cc12	-14%	28%	i	-26%	-1%[9.22 µM]	i
COc1ccc(S(=O)(=O)Nc2ccc(S(=O)(=O)N3CCCCC3)cc2)cc1C	-1%	?	i	-2%	0%	i
CCN(CC)c1cc(C(F)(F)F)nc(-c2ccccn2)n1	?	?	18µM*	?	?	i
Cc1ccc(Nc2nnc(SCC(=O)Nc3cccnc3Cl)s2)cc1C	-12%	?	5.2µM*	?	-8%	i
Cc1cccc(Cn2ccc(NC(=O)c3ccc4c(c3)OCO4)n2)c1	-4%	8%	18µM*	1%	-2%	i
CC(Sc1nnc(-c2ccccc2)n1C)C(=O)NCc1ccco1 (stereo not given)	.	.	i	.	.	i
CC(C)c1ccc(NC(=O)C2Cc3c(-c4ccco4)ccnc3O2)cc1 (stereo not given)	?	.	21µM*	?	.	i
C/C=C\C(=O)Nc1cccc(C2=NOC3(C2)C[C@@H](C(N)=O)N(C(=O)CC(c2ccccc2)c2ccccc2)C3)c1 (stereo not given in full)	0%	9%	i	-2%	3%	i
O=C(NCc1ccc2c(c1)OCO2)c1ccc(CSCc2cccc(Cl)c2)o1	-7%	6%	i	-10%	.	i
COC(=O)[C@@]12C[C@@H](CC(=O)NCCc3ccccc3OC)C(=O)N(CCc3ccc(OC)c(OC)c3)C1=CCC(C)(C)C2	?	.	21µM*	?	.	?
COc1ccc2nc(SCC(=O)NCC3CCCO3)c(C#N)cc2c1 (stereo not given)	-6%	23µM*	?	-3%	-4%	i
O=C(NCc1ccco1)c1ccc2c(=O)n(Cc3ccco3)c(SCC(=O)N3CCCC3)nc2c1	-11%	5%	i	-7%	14%	i
COc1ccc2[nH]c3c(C)c4ccncc4c(C)c3c2c1	23µM*	-45%	8.2µM*	18µM*	-7%	18µM*
COc1ccc(CN2CCN(C(=O)CC(C)C)CC2)cc1	-2%	1%	i	-2%	-12%	i
